# L3MBTL1 inh – inhibitors of human L3MBTL1; Q9Y468; AlphaScreen L3MBTL1–H3K9me1 peptide binding; Potency, µM (top dose mostly 57.1 µM), without a hit: at the top dose activity, negative = inhibition, usual class: inhibitors; actives 0.66% (n = 230,000); AID 485360; further: potency means the concentration at half of the fitted maximal effect; on the % scale 0 is the no-effect control and ±100 the full control effect; nearly all actives have a fitted effect of over 60% in size
#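 Read-out is AlphaScreen signal from streptavidin donor and nickel chelate acceptor beads (10 ug/mL final each) bridging L3MBTL1 (50 nM) and biotinylated K9-monomethylated H3(1-15) peptide (75 nM), after 30 min compound exposure at room temperature.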
# Sfp PPTase inh – Sfp phosphopantetheinyl transferase inhibition; Q9F4F7; Biochemical Sfp PPTase activity, qHTS; Potency, µM, for the others: largest response in the series, negative = inhibition, hits mostly inhibitors; actives 3.5% (n = 310,000);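 further: the enzyme is Sfp with the accession as filed and its product quenches rhodamine fluorescence; potency means the concentration at half of the fitted maximal effect; 0% = enzyme reaction without inhibitor and -100% = no enzyme wells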
#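 Sfp 15 nM + cpd, 15 min RT; start w/ rhodamine-CoA 5 uM, BHQ-2-YbbR 12.5 uM (final); 50 mM Hepes pH 7.6, 10 mM MgCl2, 0.01% NP-40, 0.01% BSA; read 525/598 nm at 0 and 30 min.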
# JMJD2A Tudor – blocks the human JMJD2A Tudor domain. O75164. AlphaScreen JMJD2A-Tudor / H3K4me3 peptide binding. Potency, µM (doses to about 114 µM), without a hit: at the highest dose activity change, negative = inhibition, hits mostly inhibitors. actives 4.4% (n = 390,000). AID 504339; further: potency means the concentration at half of the fitted maximal effect; on the % scale 0 is the no-effect control and ±100 the full control effect; nearly all actives have a fitted effect of over 50% in size
# Target sequence (O75164 whole entry, looked up, the tested form may be a part): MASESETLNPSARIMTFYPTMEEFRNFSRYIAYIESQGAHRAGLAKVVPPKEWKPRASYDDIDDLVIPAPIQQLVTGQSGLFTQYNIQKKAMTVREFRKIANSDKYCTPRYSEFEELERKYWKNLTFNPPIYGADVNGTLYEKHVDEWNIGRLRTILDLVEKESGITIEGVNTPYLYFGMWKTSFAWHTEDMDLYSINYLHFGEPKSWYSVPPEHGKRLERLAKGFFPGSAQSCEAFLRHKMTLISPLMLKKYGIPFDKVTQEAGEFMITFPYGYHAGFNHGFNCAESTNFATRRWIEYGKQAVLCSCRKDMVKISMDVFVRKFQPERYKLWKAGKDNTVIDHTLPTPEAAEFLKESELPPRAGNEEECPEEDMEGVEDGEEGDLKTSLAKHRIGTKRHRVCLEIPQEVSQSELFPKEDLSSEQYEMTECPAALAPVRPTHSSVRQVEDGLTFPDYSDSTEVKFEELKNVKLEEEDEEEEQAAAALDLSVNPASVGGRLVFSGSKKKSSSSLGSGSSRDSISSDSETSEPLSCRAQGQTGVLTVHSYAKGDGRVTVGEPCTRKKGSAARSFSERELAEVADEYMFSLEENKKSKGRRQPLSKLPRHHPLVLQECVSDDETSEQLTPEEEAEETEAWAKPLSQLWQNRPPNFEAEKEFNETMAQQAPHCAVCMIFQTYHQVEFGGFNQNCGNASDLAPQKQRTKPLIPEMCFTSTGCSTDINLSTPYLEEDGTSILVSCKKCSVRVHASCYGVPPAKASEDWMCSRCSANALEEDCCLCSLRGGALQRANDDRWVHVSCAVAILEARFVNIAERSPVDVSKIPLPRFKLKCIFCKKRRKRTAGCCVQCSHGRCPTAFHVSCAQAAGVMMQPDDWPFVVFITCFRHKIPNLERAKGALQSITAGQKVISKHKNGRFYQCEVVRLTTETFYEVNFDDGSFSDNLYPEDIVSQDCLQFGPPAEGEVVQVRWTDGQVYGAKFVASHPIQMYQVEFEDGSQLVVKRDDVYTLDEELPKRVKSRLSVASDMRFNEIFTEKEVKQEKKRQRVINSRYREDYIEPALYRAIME
# BAZ2B block – inhibitors of human BAZ2B bromodomain; Q9UIF8; actives 4.4% (n = 360,000); AID 504333; Potency, µM (series often up to 114 µM), for the others: at the highest dose activity change, negative = inhibition, most hits filed as inhibitors; AlphaScreen BAZ2B-H3K14Ac peptide displacement; further: potency means the concentration at half of the fitted maximal effect; on the % scale 0 is the no-effect control and ±100 the full control effect; nearly all actives have a fitted effect of over 60% in size
#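 AlphaScreen displacement: compounds (up to 110uM) incubated 30 min at room temperature with a preformed 50 nM BAZ2B/50 nM biotinylated H3K14Ac peptide complex in PBS pH 7.4 with Tween-20. Donor and acceptor beads at 10 ug/mL final added, 20 min light-protected before reading.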
# HP1b chromo inh – HP1-beta chromodomain-methylated histone interaction inhibition; AlphaScreen HP1-beta / biotin-H3K9me3 peptide binding; Potency, µM (top dose mostly 114 µM), for inactives: at the highest dose activity change, negative = inhibition, usual class: inhibitors; actives 0.56% (n = 390,000); AID 540317; further: potency means the concentration at half of the fitted maximal effect; nearly all actives have a fitted effect of over 70% in size
#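 Compound inhibition of the preformed complex between 50 nM HP1-beta and 50 nM biotinylated H3K9me3 peptide was read by AlphaScreen. Buffer was PBS pH 7.4 with 0.01% Tween-20. Incubations ran 30 min at room temperature, with 10 ug/mL donor/acceptor beads.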
# G9a inh-1 – blocks human histone lysine methyltransferase G9a; AID 504332; actives 8.8% (n = 350,000); G9a H3K9 monomethylation, AlphaScreen, 2 h; Q96KQ7; Potency, µM (doses to about 102 µM), for inactives: at the top dose activity, negative = inhibition, hits mostly inhibitors; further: potency means the concentration at half of the fitted maximal effect; on the % scale 0 is the no-effect control and ±100 the full control effect; nearly all actives have a fitted effect of over 75% in size
#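 G9a (20 nM) preincubated 15 min RT with compounds, then 500 nM biotinylated H3K9 peptide and 20 uM SAM added; 2 h RT reaction. Monomethyl-H3K9 product detected by AlphaScreen with anti-H3K9me1 antibody, streptavidin donor and anti-rabbit IgG acceptor beads.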
# JMJD2E confirm – confirmation of inhibitors of human JMJD2E demethylase; shares compounds with JMJD2A Tudor; Recombinant JMJD2E, FDH-coupled NADH fluorescence (FDH is formaldehyde dehydrogenase); Potency, µM (top dose mostly 56.8 µM), for the others: top-dose activity change, negative = inhibition, hits mostly inhibitors; actives 93% (n = 140)
# FDH inh – FDH (Pseudomonas putida) inhibition counter-screen | shares compounds with JMJD2A Tudor | FDH enzyme assay, NADH fluorescence kinetic | Potency, µM (series often up to 56.7 µM), for the others: at the top dose activity, negative = inhibition, hits mostly inhibitors | actives 10% (n = 140)
# G9a inh-2 – inhibits human G9a histone lysine methyltransferase, hit confirmation; shares compounds with JMJD2A Tudor; G9a H3K9 monomethylation, AlphaScreen, 2 h; Potency, µM, usual class: inhibitors; actives 89% (n = 370); AID 588344; further: potency means the concentration at half of the fitted maximal effect; nearly all actives have a fitted effect of over 65% in size
# RGS4 confirm – inhibits human RGS4, hit validation; shares compounds with JMJD2A Tudor; RGS4 GAP activity, Transcreener GDP fluorescence polarization; Potency, µM, hits mostly inhibitors; actives 80% (n = 25); AID 602388
# * hit, by the source's call; u = inconclusive; x = no result shown; [ ] = dose if it differs, or a comment. Only some compounds are listed: those with a hit (about 12% of all), similar ones and a draw of the others. The call rests on the fitted dose curve; in most records, active means well fitted curve in the direction sought with a large enough effect; inconclusive means small, poorly fitted or top-dose-only effect, or another doubt; inactive means no such curve, though single readings can be large; an effect the other way counts as inactive or inconclusive.
SMILES,L3MBTL1 inh,Sfp PPTase inh,JMJD2A Tudor,BAZ2B block,HP1b chromo inh,G9a inh-1,G9a inh-2,others
COc1ccc(C(=O)Nc2ccc(N3CCCC3)cc2)cc1OC,-15.5%,-8.0%,u,u,-1.1%,2.51µM*,2.51*,
O=C(/C=C/c1ccco1)Nc1ccc(Cl)c(-c2nc3cc(Cl)ccc3o2)c1,x,x,-13.1%,-12.8%,22.2%,-32.6%[59 µM],x,
Oc1c(C(Nc2nccs2)c2ccc(C(F)(F)F)cc2)ccc2cccnc12 (stereo not given),x,-3.1%,44.7µM*,10.4%,9.8%,-6.1%,x,JMJD2E confirm=22.4µM*;FDH inh=-26.0%
O=C(CN1CCN(c2ccc(O)cc2)CC1)Nc1ccccc1C(=O)NCCc1ccccc1,-15.8%,x,u,-7.3%,u,u,1.26*,
COc1ccc(-c2nnc(SCC(=O)NC(=O)Cc3ccccc3)n2C)cc1,-0.1%,x,4.7%,6.4%,34.6%,u,u,
COc1ccc(CN2CCc3c([nH]c4ccccc34)C2)cc1Br,-4.0%,u,20µM*,14.1µM*,-22.5%,u,5.02*,
COc1ccc(N2CCC(CNC(=O)Nc3ccc(OC)cc3OC)C2)cc1 (stereo not given),u,-20.8%,44.7µM*,39.8µM*,-78.0%,u,2.51*,
CCc1ccc2c(c1)CCCN2C(=O)c1ccccc1C(=O)O,x,-1.3%,u,56.2µM*,24.7%,u,u,
O=C1CCCC/C1=C/Nc1cccc(C(F)(F)F)c1,-22.2%,-29.3%,-13.7%,-24.6%,37.4%,u,x,
CCN(Cc1ccccc1)C(=O)c1cc2c(s1)-c1c(C)cccc1OC2,x,x,236.0%,227.2%,267.0%,302.4%[59 µM],x,
Cc1[nH]nc2c1C(c1ccc(F)cc1)C(C#N)=C(N)O2 (stereo not given),-4.9%,12.8%,-17.8%[11.4 µM],x,33.9%,-2.0%[59 µM],x,
CC(=O)c1sc(NC(=O)C2CCCN2S(=O)(=O)c2ccccc2F)nc1C (stereo not given),3.6%,x,-4.0%,9.8%,23.4%,19.6%[59 µM],x,
Cc1ccccc1C(=O)Nc1nnc(SCc2cc(=O)n3ccccc3n2)s1,x,x,-10.7%,13.0%,13.2%[57 µM],-4.3%[59 µM],x,
CCc1cccc(C)c1NC(=O)c1cccc(N(C)C)c1,-4.7%,56.2µM*,-15.4%,89.1µM*,8.5%,u,8.91*,
CCn1c(SCC(=O)Nc2sc3c(c2C#N)CCCC3)nnc1-c1ccco1,x,-28.3%,-11.6%,4.7%,59.6%,u,28.3*,
Cc1ccc(C)c(S(=O)(=O)N2CCN(Cc3ccc(O)c4ncccc34)CC2)c1,u,18.1%,-14.1%,x,31.6%,-38.1%,x,JMJD2E confirm=35.5µM*;FDH inh=u
CCCCOC(=O)Nc1ccc(N(C)C)cc1,-18.1%,-17.3%,79.4µM*,39.8µM*,u,1.58µM*,1.59*,
CCc1ccccc1NC(=O)CN(C)Cc1c(O)ccc2ccccc12,x,-7.3%,56.2µM*,u,u,1.78µM*,0.399*,
COc1ccc(N2CCC(CNC(=O)Nc3ccc(C)c(C)c3)C2)cc1 (stereo not given),-13.2%,-18.9%,25.1µM*,39.8µM*,u,2µM*,2.52*,
COc1ccc(Cl)cc1NC(=O)c1c(NCc2cccnc2)sc2c1CCCC2,x,x,u,u,-0.4%,u,1.82*,
COC(=O)c1cc(NCc2ccc3c(c2)OCO3)ccc1N1CCOCC1,x,-5.0%,u,u,-8.7%,u,12.6*,
COc1cc(CNc2ccc(N3CCCC3)cc2)ccc1OCc1ccccc1,u,u,35.5µM*,12.6µM*,u,u,2.52*,
COCCCNC(=O)CSc1ccsc1[N+](=O)[O-],-7.3%,5.3%,-12.4%,-24.7%,32.5%,-44.9%,x,
O=C(CSc1ccccc1C(=O)O)NCc1ccco1,-1.6%,16.8%,-2.5%,u,37.3%,59.2%[59 µM],x,
CCC(=O)N1c2ccccc2CC1C(=O)NCCCN1CCN(c2ccccc2)CC1 (stereo not given),x,x,-28.5%,u,4.2%,6.0%[59 µM],x,
SMILES,L3MBTL1 inh,Sfp PPTase inh,JMJD2A Tudor,BAZ2B block,HP1b chromo inh,G9a inh-1,G9a inh-2,others
Cn1c(=O)c2c(nc(SCCN3CCOCC3)n2C)n(C)c1=O,40.2%,21.9%,-17.3%,27.7%,29.5%,x,x,
COC(=O)c1c(NC(=O)c2ccccc2)sc(C(N)=O)c1C,10.5%,11.2%,17.2%,-5.2%,25.1%,0.6%,x,
CCCCOc1ccc(CNC(=O)c2ccc(NC(=O)N3CCCCc4ccccc43)cc2)cc1,x,x,-18.3%,-8.4%,16.1%,2.2%[59 µM],x,
CC(C)C[C@H](NC(=O)[C@H](CO)NC(=O)[C@@H]1CCCN1C(=O)[C@H](Cc1ccc(O)cc1)NC(=O)[C@H](CC(C)C)NC(=O)[C@H](CC(C)C)NC(=O)[C@@H]1CCCN1C(=O)[C@@H](NC(=O)[C@H](CO)NC(=O)[C@H](CO)NC(=O)[C@H](CO)NC(=O)[C@H](CO)NC(=O)[C@@H]1CCCN1C(=O)[C@@H](NC(=O)[C@@H](N)CO)C(C)C)[C@@H](C)O)C(=O)N[C@@H](C)C(=O)N[C@@H](CC(C)C)C(=O)N1CCC[C@H]1C(=O)N[C@@H](C)C(=O)N1CCC[C@H]1C(=O)O,x,6.7%,x,x,x,x,x,
COC(=O)C(C(=O)OC)[C@@H]1c2ccccc2[C@H]2C(=C[C@@H](C)[C@H]3C(=O)N(c4ccccc4)C(=O)[C@H]32)N1C(=O)OC,x,-2.7%,x,x,x,x,x,
CN1CCN(C2=C(NS(=O)(=O)c3cccs3)C(=O)c3ccccc3C2=O)CC1,-10.9%,3.4%,-19.3%,-14.8%,-14.1%,u,x,
COc1ccc(NC(=O)CC2Sc3ncnn3C2=O)cc1 (stereo not given),10.5%,44.7µM*,u,4.4%,1.5%,1.41µM*,0.632*,JMJD2E confirm=3.16µM*;FDH inh=0.282µM*
O=C(CC1Sc2ncnn2C1=O)Nc1ccc(Cl)cc1 (stereo not given),-4.2%,35.5µM*,u,-32.9%,-18.6%,2.51µM*,u,JMJD2E confirm=2µM*;FDH inh=0.251µM*
CCOC(=O)c1ccc(NC(=O)CC2Sc3ncnn3C2=O)cc1 (stereo not given),-6.4%,22.4µM*,7.94µM*,-11.8%,u,2.24µM*,0.564*,JMJD2E confirm=2µM*;FDH inh=0.159µM*
CCN(CC)c1ccc(NC(=O)CN2CCN(CC(=O)Nc3ccccc3F)CC2)cc1,-3.6%[11.4 µM],2.8%,u,u,-27.8%,u,6.31*,
COc1ccc(N2CCN(CC(=O)Nc3cc(C)on3)CC2)cc1,-0.1%,50.1µM*,2.82µM*,20µM*,u,1.78µM*,1.59*,

# Screening results from PubChem BioAssay.
